LDHA inh – blocks human lactate dehydrogenase A. P00338. purified LDHA, NADH/diaphorase-resazurin fluorescence; hits give low values. activity change, % (values are at about 110 or 230 µM). actives 0.15% (n = 480,000). AID 1347041; in the data active = activity change below about -30%; inconclusive = mostly about -25% to -30%;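 note: plate controls were DMSO wells for no effect and wells without enzyme for full effect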
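Enzyme activity of human lactate dehydrogenase 5 (2 nM; 0.06 mM NADH, 0.2 mM pyruvate, 5 min, RT) is measured via a resazurin/diaphorase fluorescence readout of residual NADH.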
Nrf2 block – Nrf2 pathway inhibition; A549 ARE-Fluc reporter, luciferase luminescence, 18-24 h; Potency, µM (top dose mostly 46 µM), for inactives: at the top dose activity change, negative = inhibition, usual class: inhibitors; actives 2.1% (n = 360,000); note: potency is the fitted concentration of half-maximal effect; % is set by controls: 0 for no effect and ±100 for the full control effect; nearly all actives have a fitted effect of over 60% in size
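A549 ARE_Fluc cells (5000/well, 5% FBS OPTI-MEM) pre-incubated 2 h, then treated with compounds 18-24 h at 37C/5% CO2 in concentration-response. CellTiter-Fluor viability read first; BugLite luciferase luminescence after 15 min at room temperature gives Nrf2 activity.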
Nrf2 activator – activators of Nrf2 (ARE) signaling; Potency, µM (titrated, usually from 46.1 µM), inactives show at the top dose activation, most hits filed as activators; AREc32 ARE-luciferase reporter (MCF7-derived line), luminescence, 24 h; AID 624171; actives 0.31% (n = 410,000); note: potency is the fitted concentration of half-maximal effect; % of control where 0% means no effect; nearly all actives have a fitted effect of over 65% in size
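Quantitative high-throughput format: AREc32 reporter cells, 1000 per well, received compound by pin transfer and were incubated 24 hr at 37 deg C, 5% CO2, before Steady-Glo luminescence detection.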
A549 viability – counter-screen for Nrf2 inhibitors: cytotoxicity in A549 cells; actives 0.16% (n = 390,000); AID 504648; A549 ARE-Fluc cells, CellTiter-Fluor viability, 18-24 h; Potency, µM (highest dose often 46 µM), without a hit: top-dose activity change, negative = cytotoxicity, actives largely listed as inhibitors; note: potency is the fitted concentration of half-maximal effect; % is set by controls: 0 for no effect and ±100 for the full control effect
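A549 ARE-Fluc cells in 5% FBS OPTI-MEM, 5000 cells/well, rested 2 h then exposed to compounds in concentration-response for 18-24 h at 37 °C. Viability by CellTiter-Fluor fluorescence (Ex 405/Em 525) after 30 min; luciferase luminescence (BugLite, 15 min, RT) read afterwards.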
IDH1 R132H inh – blocks human mutant IDH1 R132H enzyme. O75874. IDH1-R132H enzyme, NADPH consumption, diaphorase/resazurin fluorescence. Potency, µM (doses to about 76.6 µM), inactives show at the highest dose activity change, negative = inhibition, actives largely listed as inhibitors. actives 0.093% (n = 390,000). AID 602179; note: potency is the fitted concentration of half-maximal effect; % is set by controls: 0 for no effect and ±100 for the full control effect; nearly all actives have a fitted effect of over 65% in size
Target sequence (O75874 whole entry R132H, stated change not applied): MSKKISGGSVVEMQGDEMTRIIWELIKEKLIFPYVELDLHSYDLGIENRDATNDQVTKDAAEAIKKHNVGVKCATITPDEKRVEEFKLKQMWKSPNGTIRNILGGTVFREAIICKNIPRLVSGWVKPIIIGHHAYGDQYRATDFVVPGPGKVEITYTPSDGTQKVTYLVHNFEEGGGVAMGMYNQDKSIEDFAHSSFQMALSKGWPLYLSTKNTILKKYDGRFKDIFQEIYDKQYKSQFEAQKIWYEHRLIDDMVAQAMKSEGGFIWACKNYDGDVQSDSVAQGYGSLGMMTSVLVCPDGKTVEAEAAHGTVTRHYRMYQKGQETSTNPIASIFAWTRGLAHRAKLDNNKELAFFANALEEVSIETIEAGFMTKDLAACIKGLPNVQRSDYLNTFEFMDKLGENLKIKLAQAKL
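IDH1-R132H (0.5 ug/mL dispensed) in pH 7.5 Tris buffer was preincubated 30 min with compound, then given a substrate mix of 0.016 mM NADPH and 2 mM alpha-KG for 80 min at room temperature; remaining NADPH was read by diaphorase/resazurin fluorescence.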
ALOX12 inh – inhibitors of human 12S-lipoxygenase ALOX12. actives 1.1% (n = 580,000). P18054. purified 12hLO, xylenol orange hydroperoxide absorbance. Potency, µM (top dose mostly 108 µM), for inactives: at the top dose activity change, negative = inhibition, actives largely listed as inhibitors; note: potency is the fitted concentration of half-maximal effect; % is set by controls: 0 for no effect and ±100 for the full control effect
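Hydroperoxide product was detected by ferrous iron/xylenol orange as the 573 to 405 nm absorbance ratio. Arachidonic acid at 40 uM (final) was turned over for 30 min at room temperature by 150 nM human 12hLO, pH 7.0 Hepes buffer, after 15 min compound preincubation.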
* = called active by the depositor; ? = inconclusive; / = no result shown; [ ] = remark or other dose. Shown are actives, neighbours in structure and some others; about 2.7% of the full set was active somewhere. Unless noted, calls come from the whole dose curve; as a rule, active = well fitted curve in the direction sought with a large enough effect; inconclusive = small, poorly fitted or top-dose-only effect, or another doubt; inactive = no such curve, though single readings can be large; an effect the other way counts as inactive or inconclusive.

SMILES	LDHA inh	Nrf2 block	Nrf2 activator	A549 viability	IDH1 R132H inh	ALOX12 inh
CC(=O)Nc1ccccc1OCc1ccc(C)cc1	23	/	/	/	/	?
CN(Cc1ccccc1)C(=O)c1ccc(CSc2nc3cccnc3n2Cc2ccccc2)cc1	5	21µM*	-5%	?	0%	-3%
COCCCn1c(=O)c2sccc2n(Cc2cccc(C)c2)c1=O	-9	-18%	0%	-1%	-2%	10%
COc1ccc(-c2nc(Nc3ccc(Cl)cc3)sc2C)cc1	3	/	/	/	/	-30%
O=S1(=O)C=C(Sc2nc3ccccc3s2)c2ccccc21	-1	18µM*	-2%	23µM*	11%	/
CCCn1c(CNC(=O)c2ccc(F)cc2)nc2ccccc21	-4	-3%[9.27 µM]	0%	2%	-5%	-20%
COc1cccc(CNC(=O)CN(c2cc(C)cc(C)c2)S(=O)(=O)c2c(C)noc2C)c1	1	0%	-1%	0%	4%	28%
CC(=O)Nc1ccc(S(=O)(=O)NCCSCc2ccccc2Cl)cc1	-2	10µM*	0%	-1%	13%	-4%
O=C1N2CCCc3cccc(c32)C12Nc1ccccc1S2 (centres undefined)	2	3%	2%	-19%	1%	25µM*
Cc1ccccc1OCCn1cc(/C(N)=N/O)c2ccccc21	-5	23µM*	3%	-23%	7%	-8%[57.4 µM]
CCOP(=O)(OCC)c1nc(-c2ccc(Cl)cc2Cl)oc1N1CCCCC1	9	21µM*	4%	?	-4%	-19%
O=C1N/C(=N\N=C\c2cccnc2)SC1Cc1ccc(SC(F)F)cc1 (centres undefined)	1	16µM*	0%	-21%	3%	7%
CCn1c(SCC(=O)Nc2ccc(OCc3ccccc3)cc2)nnc1-c1ccco1	-6	15µM*	1%	?	2%	0%
Cc1cc(Cl)ccc1-c1nc(NCc2ccccc2)nc2ccsc12	-3	/	8%	/	/	40µM*
CC1CCc2c(sc3ncnc(SCC(=O)N(C)C4CCS(=O)(=O)C4)c23)C1 (centres undefined)	-1	16µM*	0%	-4%	12%	22%
CSc1ccccc1NC(=O)CN(C)C(C)C(=O)Nc1ccc(SC(F)F)cc1 (centres undefined)	-10	/	/	/	/	-4%
CCN1CCN(c2oc(-c3ccccc3OC)nc2C#N)CC1	-1	/	/	/	/	-6%
COc1ccc(-c2nnc(N(C)C(=O)c3ccco3)s2)cc1OC	-4	-2%	3%	5%	-9%	?
O=C(Cc1n[nH]c(=O)c2ccccc12)N1CCN(c2ccccc2F)CC1	-1	/	/	/	/	?
O=C(NCc1ccccc1)Nc1ncnc2c1C(c1ccccc1)c1c(ccc3ccccc13)O2 (centres undefined)	-10	6%	/	1%	/	/
COc1cc2[nH]c3c(N4CCN(c5ccc(Cl)cc5)CC4)ncnc3c2cc1OC	-3	?	0%	2%[1.84 µM]	-2%	-17%
CS(=O)(=O)c1cccc(NC(=O)C2CC2)c1	-8	1%	0%	-1%	1%	-10%
Cc1nc(-c2nc3ccccc3s2)cs1	2	/	/	/	/	?
C/C(=N/Nc1ccccc1)c1ccc(Cl)s1	-1	/	/	/	/	5µM*
CC1=NS(=O)(=O)N(Cc2ccccc2)C=C1C(=O)OCc1nc(-c2ccccc2C)no1	/	/	/	/	/	23%
SMILES	LDHA inh	Nrf2 block	Nrf2 activator	A549 viability	IDH1 R132H inh	ALOX12 inh
COc1cc(/C=N\NC(=O)CNC(=O)C2COc3ccccc3O2)ccc1O (centres undefined)	0	-22%	0%	6%	-2%	-5%
COC(=O)c1cc(CSc2nc3ccccc3c(=O)n2C)oc1C	-5	18µM*	3%	5%	-4%	-3%
Cc1ccc(OCCSc2nc3ccccc3n2CC(=O)N2CCOCC2)cc1	-1	18µM*	3%	0%	4%	-22%
Cc1cc(Cl)ccc1NS(=O)(=O)c1ccc2c(c1)CC(C)N2C(=O)C1CCC1 (centres undefined)	-3	21µM*	2%	-2%	-12%	?
Nc1ccc(O)cc1C(=O)OCC(=O)c1ccc(C2CCCCC2)cc1	-1	-21%	17%	-17%	4%	11µM*
Cn1c(=O)c2[nH]c(C3CCCC3)nc2n(C)c1=O	6	6.5µM*	1%	-9%	-1%	-18%

Source: PubChem
